Among the data in PubChem BioAssay (NCATS) are Potency and activity change, negative = inhibition values, retold here.

Assay [1] is described as follows: Cytotoxicity counterscreen for inhibitors of SARS-CoV-2 cell entry (AID 1645845). Note: nearly all actives have a fitted effect of over 50% in size. The settings on record: outcome: dose series up to 57.1 µM unless noted. An outline of the steps: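 ATP-content luminescence (ATPLite 1step, 15 min RT) read after 48 h compound exposure of Expi293F cells stably expressing human ACE2; normalized to cells-only wells and media-only wells.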
Background: The purpose of a counterscreen is to sort out artefacts and off-target activity.

The nature of assay [2]: Primary qHTS to identify inhibitors of SARS-CoV-2 cell entry (AID 1645846). Note: nearly all actives have a fitted effect of over 45% in size. The settings on record: SARS-CoV-2 pseudovirus cell entry assay, luminescence; activity change, negative = inhibition: at 57.1 µM (top of the series) unless noted. The method in brief: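 Inhibition of spike-mediated entry was scored in human ACE2-transfected Expi293F cells. Particles were MLV-pseudotyped with Wuhan-Hu-1 S carrying a 19-aa C-terminal deletion; signal was luciferase after two days, scaled between spike PP and fusion-protein-free PP.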
(In qHTS, concentration-response curves come from the screen itself.)

Structures are written as SMILES. Inconclusive results are not listed. Active and inactive are the calls of the source. Calls come from the whole dose curve.
Potency is the fitted concentration of half-maximal effect.

For `NC1CCCN(c2c(/C=C3\SC(=O)NC3=O)cccc2-c2ccccc2)C1` (stereo not given), the Potency result in assay [1] is “inactive”. In addition, in assay [2], the activity change, negative = inhibition was -5.59%.
For the molecule `OC(c1ccc(-c2ccc(CN3CCN(Cc4ccncc4)CC3)cc2)c(F)c1)(C(F)(F)F)C(F)(F)F`, the Potency entry in assay [1] and in assay [2] was “inactive” each time.
For `C[C@@H]1CC(=O)Nc2cccc(-c3cnn(C(C)(C)C)c3)c2N1`, the Potency entry in assay [1] is “inactive”. The activity change, negative = inhibition in assay [2] was -17.2%.
With `C[C@H]1C[C@@H](n2c(Nc3ccc(OC(F)(F)F)cc3)nc3cc(CCC(=O)O)ccc32)CC(C)(C)C1`, the Potency result in assay [1] is “inactive”. For the same molecule, the activity change, negative = inhibition in assay [2] turned out to be 2.52%.
Consider `CCCCOC(=O)NS(=O)(=O)c1sc(CC(C)C)cc1-c1ccc(Cn2ccnc2)cc1`, for which the Potency result in assay [1] and in assay [2] was “inactive” in each case.
On to `CCOC(=O)N[C@@H]1CC[C@@H]2[C@@H](C1)C[C@H]1C(=O)O[C@H](C)[C@H]1[C@H]2/C=C/c1ccc(-c2cccc(F)c2)cn1`, for which, in assay [1], the Potency result is “inactive”. Besides, the Potency in assay [2] is 28.2 µM (active).
With `O=C(NOCCO)c1ccc2cncn2c1Nc1ccc(I)cc1F`, in assay [1], the Potency entry was “inactive”. The activity change, negative = inhibition in assay [2] is -11.2%.
As to `C[C@]12CC[C@H](O)CC1=CC[C@@H]1[C@@H]2CC[C@]2(C)C(c3cccnc3)=CC[C@@H]12`, the Potency result in assay [1] and in assay [2] was “inactive” in each case.
Turning to `Cc1cc(Oc2ccc3nc(COc4ccc(CC5SC(=O)NC5=O)cc4)n(C)c3c2)cc(C)c1N` (stereo not given), the Potency result in assay [1] is “inactive”. Also, the activity change, negative = inhibition in assay [2] worked out at 2.59%.
`C[C@H]1Oc2cc(cnc2N)-c2c(nn(C)c2C#N)CN(C)C(=O)c2ccc(F)cc21`: the Potency entry in assay [1] was “inactive”. The activity change, negative = inhibition in assay [2] was -7.26%.
The corresponding values for `C=CC(=O)N1CCC(CNc2ncnc(N)c2-c2ccc(Oc3ccccc3)cc2)CC1` are “inactive” and -20.9%.
The corresponding values for `NC(=O)c1cc(F)cc2c1C(=O)N(C1CCN(C3CCC(F)(F)CC3)CC1)C2` are “inactive” and -24%.
On to `O=C(/C=C/c1ccc(Cl)cc1)N1CCC2(CC1)CN(Cc1ccc(Cl)c(Cl)c1)C(=O)O2`, for which, in assay [1], the Potency result is “inactive”. Moreover, the activity change, negative = inhibition in assay [2] worked out at 0.824%.
For `Nc1nccc(-c2c(-c3ccc(F)cc3)ncn2C2CCCCC2)n1`, the Potency result in assay [1] and in assay [2] was “inactive” each time.
`COc1cc(-c2cn(C)c(=O)c3cnccc23)cc(OC)c1CN(C)C`: the Potency entry in assay [1] and in assay [2] was “inactive” each time.
Turning to `CC(C)c1c(-c2ccccc2)nc2c(C#N)c[nH]n2c1=O`, the Potency entry in assay [1] and in assay [2] was “inactive” throughout.
`CCS(=O)(=O)c1ccc2oc(-c3ccc4ccccc4c3)nc2c1`: the Potency result in assay [1] and in assay [2] was “inactive” in each case.
On to `NCc1ccc(OCCCc2sc(-c3ccc4c(c3)/C(=N/Nc3nc5ccccc5s3)CCC4)nc2C(=O)O)cc1`, for which the Potency result in assay [1] was “inactive”. Moreover, the activity change, negative = inhibition in assay [2] was found to be 1.79%.
The corresponding values for `O=C(O)CC1CCC(c2ccc(-c3ccc(Nc4ccc(C(F)(F)F)nc4)cn3)cc2)CC1` (stereo not given) are “inactive” and -24.6%.
In the case of `CC(=O)N[C@H]1CSSC[C@@H](C(N)=O)NC(=O)[C@H](C(C)C)NC(=O)[C@H](C)NC(=O)[C@H](Cc2cnc[nH]2)NC1=O`, the Potency result in assay [1] and in assay [2] was “inactive” each time.
For `CC1(C)[C@@H](O)CC[C@]2(C)[C@H]3C(=O)C=C4[C@@H]5C[C@@](C)(C(=O)O)CC[C@]5(C)CC[C@@]4(C)[C@]3(C)CC[C@@H]12`, the Potency result in assay [1] and in assay [2] was “inactive” in each case.
In the case of `COc1cc2c(NC3CCN(C4CCCCC4)CC3)nc(N3CCCN(C(C)C)CC3)nc2cc1OCCCN1CCCCC1`, the results for the Potency in assay [1] and in assay [2] were 22.4 µM (active) and 11.2 µM (active), respectively.
The corresponding values for `CCOc1cc(C(=O)N2CCC(N3CCN(C)CC3)CC2)ccc1Nc1ncc2c(n1)N(C1CCCC1)c1ccccc1C(=O)N2C` are “inactive” and 25.1 µM (active).
Consider `O=C1Cc2cc(C(=O)NC3C[C@H]4CC[C@@H](C3)N4S(=O)(=O)CC3CCN(CCCC(F)(F)F)CC3)c(Cl)cc2N1` (stereo not given in full), for which, in assay [1], the Potency result is “inactive”. Also, in assay [2], the activity change, negative = inhibition is -20.5%.
As for `OC[C@H]1O[C@@H](S[C@@H]2O[C@H](CO)[C@H](O)[C@H](n3cc(-c4cccc(F)c4)nn3)[C@H]2O)[C@H](O)[C@@H](n2cc(-c3cccc(F)c3)nn2)[C@H]1O`, in assay [1], the Potency result is “inactive”. For the same molecule, the activity change, negative = inhibition in assay [2] worked out at 2.64%.
The like results for `CCNC(=O)Nc1ncc(-c2cc(-c3c(C)cc(OC)cc3C)nc(-c3cnccn3)n2)s1` were, in that order, “inactive” and -1.07%.
Turning to `CC(C)Oc1ccc(-c2nn([C@@H](C)c3oc4ccc(F)cc4c(=O)c3-c3cccc(F)c3)c3ncnc(N)c23)cc1F`, the Potency result in assay [1] was “inactive”. Moreover, the activity change, negative = inhibition in assay [2] was -16.7%.
In the case of `CCS(=O)(=O)N1CCC(C(C)n2c(C)c(C(=O)NCc3c(OC)cc(C)[nH]c3=O)c3ccccc32)CC1` (stereo not given), the Potency result in assay [1] was “inactive”. Also, the activity change, negative = inhibition in assay [2] is -8.61%.
The like results for `CC(C)N(CCCNC(=O)Nc1ccc(C(C)(C)C)cc1)C[C@H]1O[C@@H](n2ccc3c(N)ncnc32)[C@H](O)[C@@H]1O` were, in that order, “inactive” and -9.11%.
`CN1C(=O)[C@@H](NC(=O)c2n[nH]c(Cc3ccccc3)n2)COc2ccccc21`: the Potency result in assay [1] and in assay [2] was “inactive” each time.
